# Laboratory results: PubChem BioAssay (NCATS)
# Values without a mark were called inactive. Inconclusive results are not listed. Where a call stands in place of a potency, no number is given. Active and inactive are the calls of the source. Unless noted, calls follow the shape of the dose curve; as a rule, active = well fitted curve in the direction sought with a large enough effect; inconclusive = small, poorly fitted or top-dose-only effect, or another doubt; inactive = no such curve, though single readings can be large; an effect the other way counts as inactive or inconclusive.
# Legend:
# [1] = target: Guanine nucleotide-binding protein G(i) subunit alpha-1 (Homo sapiens) (UniProt P63096); experiment: qHTS Assay for Inhibitors of RGS12 GoLoco Motif Activity (Green Fluorophore) (AID 879);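 also: negative values mean loss of peptide binding seen as reduced polarization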
# Sequence of Guanine nucleotide-binding protein G(i) subunit alpha-1 (Homo sapiens) (P63096 whole entry, looked up): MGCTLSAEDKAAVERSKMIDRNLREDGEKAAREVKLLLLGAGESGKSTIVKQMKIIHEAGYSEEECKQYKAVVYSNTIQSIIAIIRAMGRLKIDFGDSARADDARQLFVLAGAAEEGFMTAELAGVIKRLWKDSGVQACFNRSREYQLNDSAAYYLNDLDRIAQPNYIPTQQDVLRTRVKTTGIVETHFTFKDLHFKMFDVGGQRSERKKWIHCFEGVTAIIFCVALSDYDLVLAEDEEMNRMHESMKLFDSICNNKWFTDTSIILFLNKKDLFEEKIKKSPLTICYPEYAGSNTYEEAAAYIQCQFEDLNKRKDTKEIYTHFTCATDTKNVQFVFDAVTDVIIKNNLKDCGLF
# In short: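 A drop in FITC polarization marked displacement of the FITC-tagged RGS12 GoLoco peptide (10 nM) from Gαi1 (50 nM). Compounds were incubated 10 min at room temperature in Tris pH 7.5 buffer containing 150 mM NaCl, 0.1 mM GDP and 0.05% NP40; unlabeled peptide titration served as control.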
# [2] = target: Cytochrome P450 2C9 (Homo sapiens) (UniProt P11712); experiment: qHTS Assay for Inhibitors and Substrates of Cytochrome P450 2C9 (AID 883); also: nearly all actives have a fitted effect of over 60% in size
# Sequence of Cytochrome P450 2C9 (Homo sapiens) (P11712 whole entry, looked up): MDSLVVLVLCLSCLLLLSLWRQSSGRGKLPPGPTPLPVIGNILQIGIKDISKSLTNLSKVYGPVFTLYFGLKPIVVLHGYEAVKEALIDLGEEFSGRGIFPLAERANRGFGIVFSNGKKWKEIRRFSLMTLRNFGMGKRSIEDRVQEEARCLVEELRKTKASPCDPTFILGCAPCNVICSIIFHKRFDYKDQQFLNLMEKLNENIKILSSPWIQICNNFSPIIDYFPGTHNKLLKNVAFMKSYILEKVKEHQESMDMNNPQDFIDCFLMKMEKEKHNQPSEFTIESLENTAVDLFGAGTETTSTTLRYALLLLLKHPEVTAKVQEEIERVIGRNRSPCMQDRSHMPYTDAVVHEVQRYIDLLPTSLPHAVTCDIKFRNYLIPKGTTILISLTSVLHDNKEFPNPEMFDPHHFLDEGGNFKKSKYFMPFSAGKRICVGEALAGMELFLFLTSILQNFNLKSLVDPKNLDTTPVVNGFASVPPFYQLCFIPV
# In short: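 Human CYP2C9 (10nM) with Luciferin-H at 100uM (its KM) in 25mM KPO4; compound preincubated 10 min at 37C, then NADPH regeneration for 60 min at 37C. Luciferin read by luminescence after detection reagent; normalized to 57uM sulphaphenazole as full inhibition.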
# [3] = target: Cytochrome P450 2D6 (Homo sapiens) (UniProt P10635); experiment: qHTS Assay for Inhibitors and Substrates of Cytochrome P450 2D6 (AID 891);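 also: luciferin methyl ether substrate demethylated by CYP2D6 with NADPH regeneration; nearly all actives have a fitted effect of over 60% in size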
# Sequence of Cytochrome P450 2D6 (Homo sapiens) (P10635 whole entry, looked up): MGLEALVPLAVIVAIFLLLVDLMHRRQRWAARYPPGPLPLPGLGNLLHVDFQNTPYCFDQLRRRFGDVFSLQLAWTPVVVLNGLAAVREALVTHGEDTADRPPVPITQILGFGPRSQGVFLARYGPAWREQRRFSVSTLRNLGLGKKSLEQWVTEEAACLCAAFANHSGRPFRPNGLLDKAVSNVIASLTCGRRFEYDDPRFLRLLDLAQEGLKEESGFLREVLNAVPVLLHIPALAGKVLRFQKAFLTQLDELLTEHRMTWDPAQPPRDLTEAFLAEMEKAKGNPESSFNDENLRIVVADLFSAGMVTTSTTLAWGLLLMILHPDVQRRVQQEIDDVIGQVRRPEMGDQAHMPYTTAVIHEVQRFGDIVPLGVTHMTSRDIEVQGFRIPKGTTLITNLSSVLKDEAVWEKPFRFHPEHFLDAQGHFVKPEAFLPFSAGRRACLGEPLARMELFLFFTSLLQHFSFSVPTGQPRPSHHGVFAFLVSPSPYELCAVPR
# In short: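 Luminescent read-out of luciferin formed by 5 nM human CYP2D6 demethylating 30 uM Luciferin-ME EGE (Km level) over 60 min at room temperature after NADPH regeneration addition. Data normalized to full inhibition by 1.43 uM quinidine.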
# [4] = qHTS Assay for Identification of Small Molecule Antagonists for NFkB Signaling Pathway (AID 895; active = well fitted inhibition curve with a large enough effect in the signal ratio, with a control signal flat, not every such curve was filed as active; the % refers to the signal ratio)
# In short: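 ME-180 NFkB-bla cells (beta-lactamase under NFkB response element), plated overnight, treated with compound then 10 pM TNF alpha (about EC50) for 5 hrs at 37 C. LiveBLAzer FRET read at 460/530 nm emission, 405 nm excitation.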
# [5] = target: Cytochrome P450 2C19 (Homo sapiens) (UniProt P33261); experiment: qHTS Assay for Inhibitors and Substrates of Cytochrome P450 2C19 (AID 899); also: nearly all actives have a fitted effect of over 60% in size; also: potency is read from the fitted curve at half-maximal effect
# Sequence of Cytochrome P450 2C19 (Homo sapiens) (P33261 whole entry, looked up): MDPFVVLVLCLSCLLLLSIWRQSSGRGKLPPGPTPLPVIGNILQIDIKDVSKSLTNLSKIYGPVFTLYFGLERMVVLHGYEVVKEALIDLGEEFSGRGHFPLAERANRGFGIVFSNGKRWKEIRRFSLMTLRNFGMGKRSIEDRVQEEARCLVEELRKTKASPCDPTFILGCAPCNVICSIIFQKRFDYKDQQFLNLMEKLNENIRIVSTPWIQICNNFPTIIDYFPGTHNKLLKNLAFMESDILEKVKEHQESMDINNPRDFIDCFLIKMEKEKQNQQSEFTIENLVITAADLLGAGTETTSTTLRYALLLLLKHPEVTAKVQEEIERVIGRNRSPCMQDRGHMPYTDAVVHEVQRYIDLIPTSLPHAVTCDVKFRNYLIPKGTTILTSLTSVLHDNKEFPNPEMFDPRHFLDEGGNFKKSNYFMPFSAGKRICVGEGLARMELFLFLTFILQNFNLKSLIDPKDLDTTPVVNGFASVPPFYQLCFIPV
# In short: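 5 nM human CYP2C19 with 10uM Luciferin-H EGE (at KM) in 50mM KPO4, compound preincubated 10 min at 37C, then NADPH regeneration for 60 min at 37C. Luciferin read by luminescence after detection reagent; normalized to 57uM ketoconazole as full inhibition.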
# [6] = qHTS Assay for Identification of Small Molecule Agonists for Thrombopoietin (TPO) Signaling Pathway (AID 917)
# In short: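 Cell-based luciferase reporter screen. Mouse Ba/F3 line stably expressing human TPO receptor; IL-3 removed overnight before plating. Co-treatment with compound and EC50 TPO (26 pM), 24 hrs at 37 C, then luminescence.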
# [7] = Confirmation and Secondary Assay for Modulators of Hemoglobin Beta Chain Splicing at IVS2 654 locus (AID 910);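 also: HeLa cells stably carrying EGFP split by mutant beta-globin IVS2-654 intron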
# In short: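 HeLa cells stably expressing EGFP interrupted by β-globin IVS2-654 intron, seeded overnight in Opti-MEM/2% FCS, then treated 2 days at 37 °C. Restored splicing read as total peak GFP intensity per well by laser scanning cytometry (488 nm excitation, 500–520 nm emission); 500 nM antisense PNA as control.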
# [8] = Confirmation and Secondary Assay for Modulators of Hemoglobin Beta Chain Splicing at IVS2 705 locus (AID 930);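 also: GFP fluorescence per well restored by corrected splicing of the IVS2-705 intron in EGFP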; also: potency is read from the fitted curve at half-maximal effect
# In short: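 First, HeLa EGFP-705 cells are seeded at 500/well in Optimem with 2% FCS and left overnight. Next, compound or DMSO is added for 2 days. Finally wells are laser-scanned and total peak GFP intensity scored.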
structure (smiles),measurement,setting,value
NC(=O)c1cccc(N)c1,outcome,[1],inactive
same,outcome,[2],inactive
same,Potency,[3],inactive
same,Potency,[4],inactive
same,Potency,[5],inactive
same,outcome,[6],inactive
CN(Cc1cc(Br)cc(Br)c1N)C1CCCCC1,Potency,[7],inactive
same,Potency,[8],inactive
CCCOc1ccc(C(=O)OCCN(CC)CC)cc1N,Potency,[5],inactive
COC(=O)Nc1nc2ccc(S(=O)c3ccccc3)cc2[nH]1 (configuration not stated),Potency,[7],inactive
same,Potency,[8],inactive
CN(C)CCc1c[nH]c2ccc(CS(=O)(=O)N3CCCC3)cc12,Potency,[7],inactive
same,Potency,[8],inactive
Cn1c(=O)c2c(ncn2CC(O)CO)n(C)c1=O (configuration not stated),Potency,[7],inactive
same,Potency,[8],inactive
CCn1cc(C(=O)O)c(=O)c2cc(F)c(N3CCNCC3)cc21,Potency,[7],inactive
same,Potency,[8],inactive
CCCc1cc(C(N)=S)ccn1,Potency,[7],inactive
same,Potency,[8],inactive
COc1c(N2CCNC(C)C2)c(F)cc2c(=O)c(C(=O)O)cn(C3CC3)c12 (configuration not stated),Potency,[7],inactive
same,Potency,[8],inactive
Nc1nc(N)c2nc(CNc3ccc(C(=O)NC(CCC(=O)O)C(=O)O)cc3)cnc2n1 (configuration not stated),Potency,[7],inactive
same,Potency,[8],inactive
CCCCCCNC(=O)n1cc(F)c(=O)[nH]c1=O,Potency,[7],inactive
same,Potency,[8],inactive
NCCCC(O)(P(=O)(O)O)P(=O)(O)O,Potency,[7],inactive
same,Potency,[8],inactive
CC(C)(Sc1cc(C(C)(C)C)c(O)c(C(C)(C)C)c1)Sc1cc(C(C)(C)C)c(O)c(C(C)(C)C)c1,Potency,[7],inactive
same,Potency,[8],inactive
CC(=O)CC(c1ccccc1)c1c(O)c2ccccc2oc1=O (configuration not stated),Potency,[7],inactive
same,Potency,[8],inactive
NS(=O)(=O)c1cc2c(cc1Cl)NC(C(Cl)Cl)NS2(=O)=O (configuration not stated),Potency,[7],inactive
same,Potency,[8],inactive
O=c1oc2c(O)c(O)cc3c(=O)oc4c(O)c(O)cc1c4c23,Potency,[3],inactive
same,Potency,[5],31.6 µM (active)
same,Potency,[7],inactive
same,Potency,[8],10 µM (active)
